Screening data from PubChem.
BoNT-A LC inh2: blocks Botulinum neurotoxin A light chain protease | multiplex microsphere protease substrate cleavage, flow cytometry | inhibition, % at 10 µM | actives 0.17% (n = 360,000) | AID 588499; note: plate controls were buffer without enzyme for full effect and enzyme alone for no effect
BJeLR lethal: kills HRASV12-expressing BJeLR cells. BJeLR (HRASV12) viability, CellTiter-Glo ATP luminescence, 48 h. inhibition, % (no concentration beside the values). actives 0.17% (n = 300,000). AID 1554; in the data active = inhibition above about 50%; inconclusive = no clear call, values can overlap the other calls
BoNT F protease: blocks Botulinum neurotoxin F light chain protease; Multiplex microsphere protease cleavage assay, flow cytometry; inhibition, % at 10 µM; actives 0.22% (n = 360,000); in the data active = inhibition above about 35%, passing the limit was not always enough; inconclusive = no clear call, values can overlap the other calls; note: plate controls were buffer without enzyme for full effect and enzyme alone for no effect
Bead autofluor: flagged as autofluorescent in microsphere protease counterscreen. fluorescence intensity (no concentration beside the values). compound autofluorescence counterscreen, microsphere flow cytometry; hits give high values. actives 3.1% (n = 360,000); in the data active = fluorescence intensity above about 16000; inconclusive = no clear call, values can overlap the other calls
Anthrax LF prot: inhibitors of Bacillus anthracis lethal factor protease; AID 588501; actives 0.12% (n = 360,000); multiplex microsphere protease cleavage assay, LF; inhibition, % at 10 µM; note: plate controls were buffer without enzyme for full effect and enzyme alone for no effect
Starred values were filed as active, the others as inactive; ? = inconclusive; . = not tested or not shown. Compounds with a hit are over-represented: about 3.5% of the library has one in this group of screens. Cut-off read from the data, not from the text of the source, unless noted: active = inhibition above about 30%; inconclusive = no clear call, values can overlap the other calls; inactive = below that.

SMILES	BoNT-A LC inh2	BJeLR lethal	BoNT F protease	Bead autofluor	Anthrax LF prot
CCN=C1S/C(=C\c2cc(OCC)c(O)cc2Br)C(=O)N1CC	7	-3	72*	6185	30*
COc1ccc(NC(=O)CSc2nnc3ccc(-c4ccncc4)nn23)cc1OC	0	3	-9	6447	-4
COc1ccc(Cn2nnnc2C(c2cc3cc(C)ccc3[nH]c2=O)N2CCN(C)CC2)cc1 (stereo unspecified)	2	-1	-4	3516	0
O=C(Cc1ccccc1)Nc1ccc(N2CCN(Cc3ccccc3F)CC2)cc1	?	-6	6	17943*	-12
O=C(Nc1ccc(Cl)c(Cl)c1)Nc1nnc(CSc2ccccc2)s1	0	10	-4	7472	-2
CCOc1ccc(-n2c(N)c(C(=O)N3CCN(C)CC3)sc2=S)cc1	0	-3	-2	2622	0
Oc1ccccc1OCc1nc2ccccc2s1	2	2	0	22098*	-4
Cc1nn(Cc2ccc(Cl)cc2)c(=O)n1N(C)c1ncc(C(F)(F)F)cc1Cl	0	-1	-20	4712	-5
Cc1cc(Oc2ccc(=O)n(C)n2)nc(Oc2ccc(=O)[nH]n2)n1	0	-3	-5	2915	3
CC(C)c1ccc(O)c(NC(=O)c2cccnc2)c1	-1	4	-1	20393*	-2
Cc1cc(CNC(=O)c2cc(-c3ccccc3)nc3ccccc23)nn1C	0	-4	-2	4049	-1
CCN(CC)CCn1c(=S)[nH]c2cc3c(cc2c1=O)OCO3	?	3	-2	23550*	-1
COc1ccc(CNC(=O)c2noc3c2CCCC3)cc1	-1	-11	-8	11801	0
O=C(c1ccco1)n1c(=S)nc2ccccn21	1	4	2	22668*	0
COc1ccc(/C=C/C(=O)NCc2cnn(C)c2C)cc1COc1ccc(Br)cc1	-2	0	-4	23817*	-2
COc1ccc(OC)c(NS(=O)(=O)c2cc3c4c(c2)CCN4C(=O)CC3)c1	-2	2	5	6186	-3
c1ccc(Oc2cnc3ccccc3n2)cc1	1	-3	1	23310*	-1
CN1CCc2[nH]c3ccc(C(=O)NN)cc3c2C1	4	3	-2	20838*	-2
COc1cc(OC)nc(Nc2nc(CN)cs2)n1	0	.	-4	2945	-2
COc1ccc(OC)c(C2C(C(C)=O)=C(O)C(=O)N2c2ccc(O)cc2)c1 (stereo unspecified)	0	8	2	2804	1
COc1ccc(NS(=O)(=O)c2ccc(-n3nnc4ccccc43)c([N+](=O)[O-])c2)cc1	3	-1	0	21241*	-11
O=C(NCc1ccccc1F)c1ccc(S(=O)(=O)N2CCCCCC2)cc1	1	.	4	5575	2
COc1ccc(CNc2nc3c(c(=O)n(Cc4ccc(Br)cc4)c(=O)n3C)n2C)cc1	-2	-1	-6	20995*	-5
COc1ccc(CC(=O)NCc2ccc(F)cc2)cc1S(=O)(=O)N1CCOCC1	0	.	1	3940	5
CCCCCN=C(N)N/N=C/c1c[nH]c2ccc(OC)cc12	-1	70*	-42	5947	-19
SMILES	BoNT-A LC inh2	BJeLR lethal	BoNT F protease	Bead autofluor	Anthrax LF prot
O=C(O)CN1C(=O)/C(=C\c2cc(Br)ccc2OCc2ccc(Cl)cc2)SC1=S	-5	-4	-24	3920	2
CN1CCN(/C=N/C2=C(C#N)C(c3ccccc3)C3=C(CC(C)(C)CC3=O)O2)CC1 (stereo unspecified)	-1	0	-4	22390*	-2
O=C(N/N=C/c1ccc(OCc2ccccc2)cc1)c1cccs1	2	4	6	20999*	-9
COC(=O)c1cccc(S(=O)(=O)N(Cc2ccco2)Cc2cc3ccc(OC)cc3[nH]c2=O)c1	-4	.	-4	24753*	-1
COC(=O)c1ccccc1NC(=O)Cn1cc(Br)cn1	.	1	.	.	.
CC(C)(C)C(=O)CN1CCN(C2c3ccccc3-c3ccccc32)CC1	-6	-29	-8	21967*	-8
NS(=O)(=O)c1ccc(S(=O)(=O)N2CCCC(c3ccccc3)C2)cc1 (stereo unspecified)	0	.	-1	2876	4
O=C(OCCN1C(=O)c2cccc3c(N4CCOCC4)ccc(c23)C1=O)c1ccc(Cl)cc1Cl	51*	16	19	4710	24
COCCNC(=O)C1(C)CCCN(CCOc2ccc(Cl)cc2)C1 (stereo unspecified)	0	.	4	3487	6
Cc1ccc(N2CS(=O)(=O)/C(=C/N(C)C)C2=O)cc1	3	0	2	21872*	0
COc1ccc(NC(=O)CN(c2cccc(C(F)(F)F)c2)S(C)(=O)=O)cc1OC	3	-4	9	20812*	0
COc1ccccc1CNC(=O)COC(=O)c1cnc(C)cn1	1	.	-7	3440	-7
CC1(C)C(=O)OC(c2cccs2)C(C)(C)C1=O (stereo unspecified)	0	-6	0	19729*	-5
NS(=O)(=O)c1ccc(NC(=O)c2cc(-c3cccs3)nc3ccccc23)cc1	1	63*	7	2582	-1
COc1ccc(-c2nnc(SCC(=O)NC(C)c3ccccc3)o2)cc1OC (stereo unspecified)	0	-4	-7	2730	-2
CC1CC(=O)c2cnc(N3CCOCC3)nc2C1 (stereo unspecified)	0	-6	2	11181	1
Cc1ccc(NC(=O)c2ccc(S(=O)(=O)N3CCC(C)CC3)cc2)cc1	-3	8	-4	20894*	0
O=C(CCCn1c(=S)[nH]c2ccsc2c1=O)NCc1ccco1	1	-2	2	19127*	-4
COc1ccc(C2c3c4c(n(C)c3CCN2C)CCN(C)C4c2ccc(OC)cc2)cc1 (stereo unspecified)	-1	2	-1	16735*	-2
COc1ccc(N2CCN(C(=O)CSc3ncnc4scc(-c5ccc(C)cc5)c34)CC2)cc1	18	-9	8	?	-21
